# GALK inhibitor – inhibitors of human galactokinase (GALK); Potency, µM (highest dose often 57.5 µM), for the others: top-dose activity, negative = inhibition, hits mostly inhibitors; 44,000 tested, under 10 active; recombinant GALK, Kinase-Glo ATP luminescence, 1 h; P51570;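 further: plate controls were full GALK reaction for no effect and reaction lacking GALK for full effect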
#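 5 nM GALK; 35 uM ATP; 100 uM D-galactose; 20 mM HEPES pH 8.0, 5 mM MgCl2, 60 mM NaCl, 1 mM DTT, 0.01% BSA; 1 h RT; Kinase-Glo Plus luminescence.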
# GALC G270D up – galactocerebrosidase G270D activity enhancement, cell-based. Potency, µM (series often up to 57.5 µM), most hits filed as activators. 145M-Twi-hGALC-G270D cells, HMU-beta-Gal fluorescence, 48 h. AID 1159614. hit rate 0.1% among 45,000. P54803; further: potency means the concentration at half of the fitted maximal effect; 0% is about no effect; nearly all actives have a fitted effect of over 65% in size
# Target sequence (P54803 whole entry G286D): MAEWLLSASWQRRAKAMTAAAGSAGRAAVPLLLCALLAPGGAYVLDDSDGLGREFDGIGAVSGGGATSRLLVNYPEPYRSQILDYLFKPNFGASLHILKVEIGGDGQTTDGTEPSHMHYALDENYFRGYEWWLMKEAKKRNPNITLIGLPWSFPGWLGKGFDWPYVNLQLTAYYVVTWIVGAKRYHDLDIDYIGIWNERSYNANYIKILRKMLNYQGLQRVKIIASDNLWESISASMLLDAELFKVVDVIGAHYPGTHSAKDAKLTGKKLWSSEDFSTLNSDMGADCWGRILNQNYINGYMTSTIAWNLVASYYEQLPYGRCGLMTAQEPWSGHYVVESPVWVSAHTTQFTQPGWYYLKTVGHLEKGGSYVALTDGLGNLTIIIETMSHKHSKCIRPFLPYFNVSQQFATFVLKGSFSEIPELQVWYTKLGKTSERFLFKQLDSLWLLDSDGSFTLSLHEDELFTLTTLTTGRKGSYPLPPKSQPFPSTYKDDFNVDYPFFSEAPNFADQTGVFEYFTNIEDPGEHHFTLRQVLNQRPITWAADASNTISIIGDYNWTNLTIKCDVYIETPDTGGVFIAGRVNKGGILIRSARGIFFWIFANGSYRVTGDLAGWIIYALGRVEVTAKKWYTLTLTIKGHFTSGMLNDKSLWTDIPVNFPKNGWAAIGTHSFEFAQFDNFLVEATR
#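 qHTS, 1536-well; 145M-Twi-hGALC-G270D cells (WT line also made) in DMEM/F12 + 10% FBS; compound incubation on live cells; HMU-β-gal 0.1 mM final, pH 5.2, NaTC; carbonate stop; fluorescence increase = enhanced residual activity.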
# TSG101-PTAP inh – TSG101-PTAP interaction inhibition, HIV-1 budding; Q99816; Fluorescence polarization, FITC-PTAP peptide/Tsg101, 20 min; Potency, µM (top dose mostly 115 µM), actives largely listed as inhibitors; 44,000 tested, under 10 active; AID 1347069; further: potency means the concentration at half of the fitted maximal effect; 0% is about no effect
#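 qHTS FP binding, 20 min r.t.: 10 uM Tsg101 domain + 50 nM FITC-PTAP peptide, pH 7.5 HEPES buffer with TCEP and EDTA.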
# FH mod – Identification of activators of human fumarate hydratase by quantitative high-throughput screening; FH coupled MDH/diaphorase resazurin fluorescence, 15 min; hit rate 0.22% among 54,000; AID 1347055, 2019; Potency, µM (doses to about 79.9 µM), for inactives: at the highest dose activity change, negative = inhibition, usual class: inhibitors; further: potency means the concentration at half of the fitted maximal effect; on the % scale 0 is the no-effect control and ±100 the full control effect; the screen sought activators but most active calls are inhibition curves; nearly all actives have a fitted effect of over 45% in size
# B2AR arrestin ag – agonists recruiting beta-arrestin to human beta2-adrenergic receptor; HTLA Tango cells, beta-arrestin recruitment, luciferase luminescence, 18 h; Potency, µM (highest dose often 46.1 µM), hits mostly activators; 44,000 tested, under 10 active; AID 1347077;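 further: potency means the concentration at half of the fitted maximal effect; 0% = DMSO and full agonism = EC100 isoproterenol or metaproterenol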
#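 Luminescence read-out: arrestin recruitment to recombinant beta2-AR releases tTA, inducing luciferase. Cells exposed 18 hr at 37 degrees C to up to 46 microM compound; %Activity from corrected signal, concentration-response curves classified by r2, magnitude and efficacy.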
# DRV1 agonist – GPR32 (DRV1) agonism, beta-arrestin recruitment; O75388; CHO-K1 GPR32 beta-arrestin PathHunter luminescence, 90 min; zero percent set by DMSO-only wells; activation, % at 76.9 µM; hit rate 2.5% among 48,000; AID 1346428;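 active means activation of at least 60% and not above a set upper limit, about 1 call in 100 departs from these limits; inconclusive means activation of 40% to 60%, or above that upper limit; inactive means activation under 40%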; further: 0% is about no effect
#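 Luminescent readout of beta-Gal complementation quantifies ligand-induced beta-arrestin association with GPR32 in CHO-K1 cells; 90 min compound incubation at 37 °C, detection 1 h at room temperature.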
# An asterisk follows results filed as active; i = inactive; ? = inconclusive; nt = no result shown; [ ] = dose if it differs, or a comment. Most compounds without a hit are left out; they make up all but 2.6% or so of the library. Unless noted, the call rests on the fitted dose curve; in most records, active means well fitted curve in the direction sought with a large enough effect; inconclusive means small, poorly fitted or top-dose-only effect, or another doubt; inactive means no such curve, though single readings can be large; an effect the other way counts as inactive or inconclusive.
SMILES,GALK inhibitor,GALC G270D up,TSG101-PTAP inh,FH mod,B2AR arrestin ag,DRV1 agonist
Cc1ccc(CN(C(=O)COc2ccc(C(C)C)cc2)C2CCS(=O)(=O)C2)o1 (centres undefined),1%,i,i,-20%,i,61*
O=C(/C=C/c1ccccc1)Nc1nc(-c2cccs2)ns1,2%,i,i,-1%,i,81*
COc1cc(-c2nc3ccc(Cl)cn3c2Nc2ccc3c(c2)OCCO3)ccc1O,-6%,i,i,?,i,-19
CC1=C(C(=O)Nc2ccccc2Cl)C(c2cccc(O)c2)n2ncnc2N1 (centres undefined),4%,i,i,-11%,i,-5
O=C(OCC(O)CO[C@@H]1O[C@H](C(=O)O)[C@@H](O)[C@H](O)[C@H]1O)c1ccccc1 (some centres undefined),nt,nt,nt,-1%[53.3 µM],nt,nt
CCOc1ccc(CCNC(=O)CSc2n[nH]c(-c3ccccc3)n2)cc1OCC,4%,i,i,6.3µM*,i,-6
O=S(=O)(NCC(Nc1ccc(Cl)cc1)c1ccccc1)c1ccccc1 (centres undefined),7%,i,i,?,i,109*
COc1ccc(NC(=O)Cn2nnc(C(=O)NCCc3ccccc3)c2N)cc1,7%,i,i,-3%,i,26
Nc1nc(N)c2nc(-c3cccc(O)c3)cnc2n1,nt,nt,nt,-4%,nt,nt
O=C(Nc1cc(-c2ccccc2)sc1C(=O)O)c1cccc(F)c1,?,i,i,?,i,110*
COc1ccc2[nH]cc(CCNC(=O)Nc3cc(C)cc(C)c3)c2c1,0%,i,i,?,i,18
COc1c2c(c(C)c3c1C(=O)OC3)OC1(C)CC(O)C34OC(OC)(CC(OC(C)=O)C3(C)C1C2)OC4(C)C (centres undefined),nt,nt,nt,21%[53.3 µM],nt,nt
CC(=O)Nc1ccc(NC(=O)C(NS(=O)(=O)c2ccc(Br)s2)c2ccccc2)cc1 (centres undefined),-1%,i,i,-3%,i,-8
COc1ccc2c(CNC3CCC(C)CC3)c(C(=O)O)n(Cc3ccc(F)cc3)c2c1 (centres undefined),-2%,i,i,?,i,91*
Cc1cc(C(=O)N2CCCCc3ccccc32)ccc1CNC(=O)N1CCC[C@H]1C(=O)N(C)C,nt,nt,nt,9%,nt,nt
Cc1ccc(NS(=O)(=O)c2ccc3[nH]c4c(c3c2)CCCC4)cc1N(C)C,2%,i,i,?,i,92*
CN(C(=O)c1cn2c(-c3ccc(C(F)(F)F)cc3)cnc2cn1)c1ccc(C#N)cc1,nt,nt,nt,-1%,nt,nt
Cc1cc(NC(=O)N(C)CCc2c(C)nn(C)c2C)ccc1Br,-2%,i,i,-2%,i,65*
CC(C)COc1ccc(C(=O)Nc2onc3c2CCCC3)cc1,4%,i,i,-30%,i,114*
COc1cccc(C(=O)Nc2nc(-c3nnn(-c4cc(C)ccc4C)c3C)ns2)c1,3%,i,i,-7%,i,31
CCCCNc1ncc(C(=O)NCc2ccc(-n3ccnc3)cc2)c(NC2CCC(O)CC2)n1 (centres undefined),nt,nt,nt,7%,nt,nt
Cc1cnc(-c2ccccc2C(C)C)nc1NCc1ccc(-n2ccnn2)cc1,nt,nt,nt,-3%,nt,nt
Nc1ccn([C@H]2O[C@@H](CO)[C@H](O)[C@H]2O)c(=O)n1,nt,nt,nt,21%,nt,nt
Cc1sc2c(c1C)C(c1ccc(Cl)cc1)=N[C@H](CC(=O)NCCCCNC(=O)COc1cccc3c1C(=O)N([C@H]1CCC(=O)NC1=O)C3=O)c1nnc(C)n1-2,nt,nt,nt,-1%,nt,nt
CCCCC(=O)Nc1cc(-c2nc3ccccc3o2)ccc1OC,-1%,i,i,-8%,i,12
SMILES,GALK inhibitor,GALC G270D up,TSG101-PTAP inh,FH mod,B2AR arrestin ag,DRV1 agonist
Cc1ccc(F)c(NC(=O)Nc2ccc3snnc3c2)c1,5%,i,i,6%,i,68*
Cc1cc(C)cc(NC(=O)CN(C)S(=O)(=O)c2ccc3[nH]c4c(c3c2)CCCC4)c1,-4%,i,i,?,i,15
C=CC(C)(O)CC/C=C(/C)COC(=O)C(C)C1CCC(C)(C=C)O1 (centres undefined),nt,nt,nt,-9%[53.3 µM],nt,nt
Nc1c(C(=O)Nc2ccccc2F)sc2nc3c(cc12)CCCCCC3,-13%,i,i,-3%,i,72*
Cc1ccc(CN2CCc3nc(Nc4ccc5c(c4)OCCO5)ncc3C2)cc1,2%,i,i,-18%,i,29
CCOc1ccccc1NC(=O)CSc1nc2ccccc2c2nc(CCn3cncc3C)nn12,1%,i,i,3%,i,97*
CN(Cc1ccc(C(=O)O)cc1)c1ccc(OCc2c(-c3c(Cl)cccc3Cl)noc2C2CC2)nc1C(F)(F)F,nt,nt,nt,16µM*,nt,nt
CCOc1ccc(CCNc2ncnc3onc(C)c23)cc1OCC,2%,i,i,-7%,i,64*
O=C(NCc1ccccc1Cl)C1CCC(CNS(=O)(=O)c2ccc(Br)s2)CC1 (centres undefined),2%,i,i,-16%,i,98*
CC(C)(C)c1ccc(-c2nc(SCCCOc3ccccc3)n3[nH]c(=O)cc3n2)cc1,-3%,i,i,?,i,-20
CC(Nc1ncnc2c1cnn2-c1cccc(Cl)c1)c1ccccc1 (centres undefined),4%,i,i,?,i,91*
Cc1cc(N2CCCCC2)nc2ccc(NC(=O)c3ccc(F)cc3)cc12,1%,i,i,?,i,105*
Cc1ccc(C)c(N2CCN(C(=O)C3CCCN(S(=O)(=O)c4cccc5nonc45)C3)CC2)c1 (centres undefined),2%,i,i,-20%,i,10

# Source: PubChem BioAssay
